Source: PubChem
In the library only some 2.8% were active in any assay of this set; here they are far more common.
TGFb SMAD3 inh: TGF-b pathway inhibition; actives 1.2% (n = 410,000); HepG2 CAGA-GFP TGF-b/SMAD3 reporter, GFP fluorescence, 18 h; TGF-beta stimulated, 500 pg/mL final; AID 588855; Potency, µM (series often up to 46.1 µM), actives largely listed as inhibitors; note: nearly all actives have a fitted effect of over 65% in size
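GFP signal (ex488/em500-530) from TGF-beta-stimulated HEPG2 CAGA-GFP cells, 500 pg/mL final, 18 h at 37 degrees C in DMEM plus 1% FBS, normalized to unstimulated and DMSO-stimulated controls.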
HTT aggregate: mutant huntingtin aggregation inhibition. actives 1.1% (n = 220,000). Potency, µM (doses to about 46.1 µM), most hits filed as inhibitors. AID 1688. PC12 HttQ103-GFP aggregates, Acumen cytometry, 40 h; note: nearly all actives have a fitted effect of over 60% in size
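PC12 cells stably carrying ecdysone-inducible HTT exon 1 Q103–GFP were induced with tebufenozide (100 nM final) and treated with library compounds in titration. GFP aggregates in lysates were counted by laser scanning cytometry.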
HTT cytoprotect: protects HTT-Q103 PC12 cells, measured by ATP | actives 0.14% (n = 230,000) | Potency, µM (highest dose often 56.4 µM), actives largely listed as activators | AID 1471 | PC12 HTT-Q103 induced, cytoprotection, ATP luminescence, 40 h; note: nearly all actives have a fitted effect of over 45% in size
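Quantitative HTS on tebufenozide-induced (100 nM) PC12 cells expressing HTTQ103 exon 1–GFP; compounds tested as a concentration series; survival measured via cellular ATP.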
HepG2 tox: kills HepG2 cells in TGF-b inhibitor counter-screen; Potency, µM (top dose mostly 46.1 µM), hits mostly cytotoxic; AID 588856; HepG2 CAGA-GFP viability, ATP luminescence, 18 h; actives 0.76% (n = 410,000)
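HepG2 CAGA-GFP cells (1000/well, DMEM with 1% FBS) received compound, then TGF-beta at 500 pg/mL final, and were incubated 18 hours at 37 degrees C. Viability was read by CellTiter-Glo luminescence. Media-only wells were set as complete cell-killing and DMSO as no toxicity.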
ATXN2 expr inh: reduces ATXN2 reporter expression in HEK-293 cells; Potency, µM (top dose mostly 57 µM), most hits filed as inhibitors; actives 0.72% (n = 360,000); HEK-293 ATXN2-luciferase reporter, luminescence, 24 h; AID 1745845; note: nearly all actives have a fitted effect of over 55% in size
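ATXN2-luciferase reporter cells (luciferase flanked by upstream and downstream ATXN2 gene portions) were treated 24 h at 37 °C with compounds at up to 57 uM. SteadyGlo luminescence gave expression; GF-AFC fluorescence gave viability.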
ATXN viability: reduces viability in counter-screen for ATXN expression inhibitors; S2 cells (HEK-293 line with an ATXN2-luciferase reporter) viability, CellTiter-Fluor protease fluorescence, 24 h; AID 651635; actives 0.49% (n = 400,000); Potency, µM (titrated, usually from 56.7 µM), usual class: cytotoxic; note: nearly all actives have a fitted effect of over 40% in size
Numbers stand for hits; . = inactive; ? = inconclusive; / = not tested or not shown; [ ] = dose if it differs, or a comment. Calls come from the whole dose curve; as a rule, active = well fitted curve in the direction sought with a large enough effect; inconclusive = small, poorly fitted or top-dose-only effect, or another doubt; inactive = no such curve, though single readings can be large; an effect the other way counts as inactive or inconclusive.

SMILES | TGFb SMAD3 inh | HTT aggregate | HTT cytoprotect | HepG2 tox | ATXN2 expr inh | ATXN viability
CC(C)c1ccc(OCc2cccc(C(=O)N/N=C/c3cccnc3)c2)cc1 | . | . | .[10 µM] | . | 11µM | .
CCCCN(CC)S(=O)(=O)c1ccc(C(=O)Nc2nnc(CSC)o2)cc1 | . | 10µM | . | . | . | .
CCN1/C(=C\c2ccc3cc(C)ccc3[n+]2CC)Sc2cc(C)c(C)cc21 | . | 0.89µM | . | . | ? | ?
O=c1cc(-c2ccccc2Cl)oc2c([N+](=O)[O-])ccc(O)c12 | / | / | . | / | / | /
CC1(Cc2ccc(C(F)(F)F)o2)C(=O)Nc2ccc(-c3cccc(C(F)(F)F)c3)cc21 (stereo unspecified) | 14µM | / | / | 18µM | ? | .
COc1ccc(CN(C)C[C@@H]2OCCCC[C@H](C)Oc3ccc(NC(=O)Cc4ccccc4)cc3C(=O)N([C@@H](C)CO)C[C@@H]2C)cc1 | . | / | / | . | . | ?
COc1cc(CNc2cccc3[nH]c(C(F)(F)F)nc23)cc(OC)c1 | 13µM | / | / | . | / | .
CCOc1ccc(Nc2nc(N)c3ccccc3n2)cc1 | . | / | / | 16µM | ? | .
O=C(N/N=C/c1ccccc1OC(=O)c1ccc2c(c1)OCO2)c1cccc(F)c1 | . | 2.5µM | .[10 µM] | . | . | ?
Oc1c(Br)cc(Br)cc1CNc1cccc2cccnc12 | ? | / | / | . | / | .
COc1cc(C(=O)Oc2ccccc2/C=N/NC(=O)c2ccc(C)c(Cl)c2)cc(OC)c1OC | ? | 2.8µM | .[10 µM] | . | ? | ?
CSc1ccc(NC(=O)C2(C)CCN2C(=O)c2ccccc2CCc2ccccc2)cc1 (stereo unspecified) | . | / | / | . | . | .
CCOC(=O)c1ccc(NC(=O)c2nc[nH]c2C(=O)N[C@H](C)c2ccccc2)cc1 | ? | .[9.22 µM] | .[10 µM] | . | 31.6µM | ?
CCOC(=O)c1ccc2c(c1)n(CC)c(/C=C/Nc1ccccc1)[n+]2CC | . | . | . | . | ? | 11µM
CCOc1ccc(CCN2C(=S)N([C@@H](Cc3ccc(O)cc3)CN3CCC[C@@H]3CN3C(=S)NC[C@@H]3Cc3ccccc3)C[C@@H]2CC(C)C)cc1 | . | / | / | . | . | ?
CCC(CNc1cc(OC)cc2cccnc12)NC1CCCCC1 (stereo unspecified) | ? | .[9.22 µM] | .[10 µM] | . | / | 17.8µM
NC(=O)c1ccc(N(C(N)=O)c2c(F)cccc2F)nc1-c1ccc(F)cc1F | / | / | / | / | . | /
O=C(NCCc1ccccc1)c1ccc(Cn2c(=O)c3cccn3c3cccnc32)cc1 | . | / | / | . | / | /
CC(=O)N(C(C)=O)c1ncc2c([nH]c3ccccc32)c1C#N | . | 3.2µM | . | . | . | .
C[C@@H]1CN(Cc2ccc3c(c2)CN(C(=O)c2ccc(Oc4ccccc4)o2)CCO3)C[C@H](C)O1 | / | / | / | / | / | .
CN(CC1CCCN(CCc2cccc(C(F)(F)F)c2)C1)C(=O)c1cc2ccccc2o1 (stereo unspecified) | 13µM | / | / | . | / | ?
CCOC(=O)CC(=O)CSc1nc(C)nc2c1oc1ccccc12 | ? | 1.1µM | . | . | . | .
O=C(Nc1ccc2cn[nH]c2c1)c1c(Cl)cccc1Cl | . | . | .[10 µM] | . | . | .
CCOC(=O)c1ccc(S(=O)(=O)Nc2nc3cc(S(=O)(=O)NC4=NCCCCC4)ccc3s2)cc1 | . | . | 18µM | . | . | .
CC(=O)Nc1ccc(NC(=O)CSc2ccc(-c3ccc4c(c3)OCO4)nn2)cc1 | . | . | .[10 µM] | . | . | .
SMILES | TGFb SMAD3 inh | HTT aggregate | HTT cytoprotect | HepG2 tox | ATXN2 expr inh | ATXN viability
CCN(CC)c1cc(C)c(/C=C/c2ccnc3ccccc23)cc1C | . | / | / | . | / | /
C/C(CC(=O)Nc1ccc(Cl)c(C(F)(F)F)c1)=N\NC(=O)c1cccc(O)c1 | . | . | .[10 µM] | . | . | .
CCOC(=O)CN(C)Cc1cn[nH]c1-c1ccc2cc(OC)ccc2c1 | . | / | / | . | . | .
COCCN1CCN(C(=O)c2cnn(-c3ncc4c(n3)-c3ccc(OC)cc3CC4)c2C2CC2)CC1 | / | / | / | / | / | .
COC(=O)c1ccccc1NC1=C/C(=N\S(=O)(=O)c2ccc(C(=O)O)cc2)c2ccccc2C1=O | 8.9µM | / | / | 16µM | ? | 18µM
CNc1ccc(C=C2C=CC=C2)cc1 | . | / | / | . | / | /
CCOC(=O)N1CCN(C(=O)CSc2nc3c([nH]c4ccccc43)c(=O)n2C)CC1 | 13µM | . | .[10 µM] | . | . | .
Brc1cnc2nc(SCc3nc4ccccc4[nH]3)[nH]c2c1 | . | .[9.22 µM] | .[10 µM] | . | 24µM | .
Nc1nc2c(nc(N3CCOCC3)n2COCCO)c(=O)[nH]1 | . | / | / | . | / | /
CCn1nc(C)cc1C(=O)Sc1cccc(Br)c1 | ? | .[9.22 µM] | .[10 µM] | 20µM | . | .
COc1ccc(/C=C/c2ccccn2)cc1 | ? | / | / | . | / | /
CCCCCc1c2c(cc(O)c1C(=O)O)OC(=O)c1cc(C(=O)CCCC)c(OC)cc1O2 | ? | / | ? | . | ? | .
CC(C)CC(N)c1csc(Nc2ncccn2)n1 (stereo unspecified) | 11µM | / | / | . | ? | ?
c1ccn(-c2ncnc3sc4c(c23)CCCC4)c1 | . | . | .[10 µM] | . | . | .
O=C(O)C1=CO[C@@H](O[C@@H]2O[C@H](CO)[C@H](O)[C@H](O)[C@H]2O)[C@@H]2C(CO)=CC[C@H]12 | / | / | / | / | . | /
O=C(CNC(c1ccccc1)c1ccccc1)Nc1c(F)cccc1F | . | . | 1.3µM | . | . | .
COc1ccc(-c2n[nH]c(C)c2-c2cscn2)c(O)c1 | . | .[9.22 µM] | .[10 µM] | . | . | .
CC(C)(C)CC(C)(C)N=C1Nc2ccc(Cl)cc2NC12C[C@H]1CCC(=O)N3CC[C@@H](C2)[C@@H]13 (stereo partly specified) | ? | / | / | 10µM | / | /
CCN(CCCNC(=O)c1cc2c(=O)[nH]c3ccc(C)cc3c2s1)Cc1ccccc1 | 11µM | / | / | 13µM | ? | ?
N#C/C(=C\c1ccc(O)c([N+](=O)[O-])c1)c1nc2ccccc2s1 | 13µM | ? | / | . | . | ?
COc1cc(CSc2nnnn2-c2ccc(C)cc2)cc(OC)c1OC | ? | 2.5µM | .[0.074 µM] | . | . | .
O=C(Nc1nnc(SCc2ccc(F)cc2)s1)c1cccnc1Cl | . | . | .[10 µM] | . | . | .
Cc1ccc(C)c(Nc2nc3nonc3nc2Nc2cccc(C)c2C)c1 | 6.3µM | / | / | . | ? | /
Cc1ccc2[nH]cc(C(c3ccccc3)c3cccs3)c2c1 (stereo unspecified) | 13µM | / | / | 16µM | ? | ?
COc1cc([C@@H](O)CO)ccc1OS(=O)(=O)O | / | / | .[1.9 µM] | / | / | /
